# Rows were chosen to be rich in hits. Some 7% of all compounds tested hit in one or more screens of this group.
# DRD3 antagonist – qHTS of D3 Dopamine Receptor Antagonist: qHTS; D3R cells, DiscoveRx beta-arrestin luminescence, antagonist mode; active compounds read low; max response, negative = inhibition, %; 360,000 compounds, 2.5% hits; AID 652054, 2013; in the data active means max response below about -50%; inconclusive means no clear call, values can overlap the other calls; further: on the % scale 0 is the no-effect control and ±100 the full control effect
# Target sequence (P35462 whole entry, looked up): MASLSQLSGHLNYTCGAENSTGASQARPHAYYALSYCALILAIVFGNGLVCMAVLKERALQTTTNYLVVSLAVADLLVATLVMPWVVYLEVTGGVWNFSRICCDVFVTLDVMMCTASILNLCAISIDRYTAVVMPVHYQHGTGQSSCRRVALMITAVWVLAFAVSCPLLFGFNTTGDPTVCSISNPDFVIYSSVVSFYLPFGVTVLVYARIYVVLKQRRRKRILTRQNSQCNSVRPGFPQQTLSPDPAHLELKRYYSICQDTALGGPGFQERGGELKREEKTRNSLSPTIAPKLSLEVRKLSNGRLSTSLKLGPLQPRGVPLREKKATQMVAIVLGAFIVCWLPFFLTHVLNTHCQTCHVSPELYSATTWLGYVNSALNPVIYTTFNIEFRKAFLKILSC
#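 Cells plated overnight at 1500 cells/well, then exposed to library compounds with dopamine controls for 90 minutes at 37 degrees C. DiscoveRx reagent added for 30–60 minutes at room temperature; luminescence read, quantitative HTS format.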
# IL-1B inflam inh – qHTS for Inhibitors of Inflammasome Signaling: IL-1-beta AlphaLISA Primary Screen. THP-1 LPS/ATP IL-1B secretion, AlphaLISA, 16 h; active compounds read low. AID 743279, 2014. 360,000 compounds, 4.7% hits. activity change, % at 57.5 µM; in the data active means activity change below about -50%; inconclusive means mostly about -30% to -49%; further: on the % scale 0 is the no-effect control and ±100 the full control effect
#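 THP-1 cells pretreated 1 hr with compounds (up to 57.5 uM final), then stimulated with LPS (250 ng/mL final) plus ATP (1.25 mM final); secreted IL-1B measured by AlphaLISA after 16 hr, decreased signal indicating inhibition.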
# ATXN viability – Viability Counterscreen for Primary qHTS for Inhibitors of ATXN expression | S2 cells (HEK-293 line with an ATXN2-luciferase reporter) viability, CellTiter-Fluor protease fluorescence, 24 h | Potency, µM (series often up to 56.7 µM), most hits filed as cytotoxic | 400,000 compounds, 0.49% hits; further: potency means the concentration at half of the fitted maximal effect; nearly all actives have a fitted effect of over 40% in size
# ATXN2 expr inh – Primary qHTS for Inhibitors of ATXN expression; Potency, µM (highest dose often 57 µM), for inactives: at the top dose activity change, negative = inhibition, usual class: inhibitors; HEK-293 ATXN2-luciferase reporter, luminescence, 24 h; AID 1745845, 2022; 360,000 compounds, 0.72% hits; further: potency means the concentration at half of the fitted maximal effect; on the % scale 0 is the no-effect control and ±100 the full control effect; nearly all actives have a fitted effect of over 55% in size
#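 ATXN2-luciferase reporter cells (luciferase flanked by upstream and downstream ATXN2 gene portions) were treated 24 h at 37 °C with compounds at up to 57 uM. SteadyGlo luminescence gave expression; GF-AFC fluorescence gave viability.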
# Integrin act MD – qHTS for Activators of Integrin-Mediated Alleviation for Muscular Dystrophy. Potency, µM (titrated, usually from 38.3 µM), without a hit: at the top dose activation, actives largely listed as activators. AID 624291, 2012. alpha7betagal myoblasts, beta-gal FDG fluorescence, 48 h. 350,000 compounds, 0.064% hits;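 further: potency means the concentration at half of the fitted maximal effect; 100% = response of the positive control SU9516; nearly all actives have a fitted effect of over 60% in size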
#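 Alpha7betagal+/- myoblasts (passage 13) were plated 16-24 hr, then exposed to compounds (1:260 dilution of DMSO stock) for 48 hours at 37C. After MPER lysis, β-galactosidase reporter activity was read as FDG fluorescence (ex 480/em 540) after 30 minutes.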
# D3 ag – qHTS of D3 Dopamine Receptor Agonist: qHTS; D(3) dopamine receptor (Homo sapiens), P35462; D3R DiscoveRx beta-arrestin cells, luminescence, 90 min; max activation, %; 410,000 compounds, 0.58% hits; in the data active means max activation above about 30%; further: 0% is about no effect
#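 Agonist-mode cell screen: cells plated at 1500/well and incubated overnight at 37 °C, then exposed to library compounds for 90 min at 37 °C. Detection reagent was added for 30–60 min at room temperature, and luminescence was read.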
# Active calls of the source: *; i = inactive; ? = inconclusive; / = no result given; [ ] = remark or other dose. Unless noted, the call rests on the fitted dose curve; in most records, active means well fitted curve in the direction sought with a large enough effect; inconclusive means small, poorly fitted or top-dose-only effect, or another doubt; inactive means no such curve, though single readings can be large; an effect the other way counts as inactive or inconclusive.
SMILES,DRD3 antagonist,IL-1B inflam inh,ATXN viability,ATXN2 expr inh,Integrin act MD,D3 ag
CC(C)(C)c1ccc(/C=N/N2CCN(c3ccccn3)CC2)cc1,-5.7,/,i,-13.1%,-33.1%,30.3*
COc1ccc(CC(N)c2csc(NC(=O)Nc3ccccc3C(C)C)n2)cc1 (stereo not drawn),-54.5*,?,?,?,/,-12.5
O=C(NCc1ccccc1)c1ccc(N2CCC3(CC2)CC(c2ccc(Cl)cc2)=NO3)c([N+](=O)[O-])c1,-63.3*,?,i,-20.0%,23.1%,-23.0
CCOC(=O)C1=C(C)N=c2sc(=Cc3cc(Cl)c(OCC(=O)O)c(OC)c3)c(=O)n2C1c1ccccc1Cl (stereo not drawn),?,3.4,?,?,/,-16.6
Cc1ccc(NS(=O)(=O)c2cc([N+](=O)[O-])ccc2NNC(=S)Nc2cc(C)ccc2C)c(C)c1,-22.7,-66.9*,15.8µM*,20µM*,-59.8%,-18.4
COCC(=O)Nc1nnc(-c2cccs2)s1,-72.4*,0.0,i,11.5%,?,-3.3
O=C(NCc1ccccc1Cl)[C@@H]1CCCN1S(=O)(=O)c1ccc(Cl)cc1,-1.6,-50.7*,i,-34.2%,-1.5%,0.5
CC(Cc1cccs1)NC(=O)Nc1cccc(Cl)c1 (stereo not drawn),1.2,-1.3,i,-11.9%,-32.1%,0.6
COc1ccc2cc(C#N)c(N3CCN(C(=O)c4ccccc4C)CC3)nc2c1,2.3,/,i,?,25.0%,-7.4
COc1cc(OC)c(N(C)S(=O)(=O)c2cccc(C(=O)OCC(=O)c3c[nH]c4ccccc34)c2)cc1Cl,13.6,13.2,?,-23.5%,-26.4%,32.8*
CCCCOc1ccc(CSCCN=C(N)N)cc1,-7.8,-80.6*,i,-6.9%[11.3 µM],-51.4%,0.1
CC1CN(S(=O)(=O)c2ccc(NC(=O)c3cc(-c4ccccc4O)n[nH]3)cc2)CC(C)O1 (stereo not drawn),23.7,-50.9*,i,?,-28.9%,-2.3
O=S(=O)(c1ccc(F)c(F)c1)N1CCN(Cc2ccc3c(c2)OCO3)CC1,-2.5,-6.9,i,-10.6%,-2.7%,-10.7
COc1cc2[nH]c(=S)nc(NCCCOC(C)C)c2cc1OC,-78.3*,36.0,i,?,12.8%,-1.9
N=C1SCC(=O)N1c1ncc(Cc2cccc(Cl)c2)s1,-21.1,-103.0*,?,?,-73.1%,-8.4
CC(C(=O)N1CCCc2c1c(=O)oc1ccc(O)cc21)N1CCc2ccccc2C1 (stereo not drawn),-9.5,49.6,?,-12.1%,14.5%,-18.6
CC1=C(C#N)C(c2cccnc2)C2=C(N1)c1ccccc1C2=O (stereo not drawn),-2.5,9.6,i,-27.7%,11.0%,2.2
Cc1ccc(OCCCNCCO)c(Br)c1,-60.1*,-59.9*,i,-6.2%,-46.9%,-2.4
CN1CCN(c2nc(NCCOC34CC5CC(CC(C5)C3)C4)nc(OCC(F)(F)F)n2)CC1,-60.7*,-80.2*,?,-6.2%,-14.7%,-12.9
Cc1ccc(Oc2nc3ccccn3c(=O)c2/C=C(\C#N)C(=O)Nc2c(C)n(C)n(-c3ccccc3)c2=O)c(C)c1,15.2,0.0,i,0.0%,-13.5%,-0.9
COc1cc(/C=N/NC(=O)c2cc(-c3ccccc3)sc2N)cc(OC)c1OC,0.5,-72.4*,?,-30.9%,-36.3%,10.7
CC1=C(C(=O)OC2CCCCCCC2)C(c2ccc(O)cc2)NC(=O)N1 (stereo not drawn),9.9,-54.6*,i,-4.6%,0.0%,4.6
Cc1cc2c(ncn2C)c(NS(=O)(=O)c2cc(Cl)ccc2Cl)c1C,-0.2,-11.9,i,-28.1%,?,-2.0
O=C(CCn1c(=O)c2ccccc2n(Cc2cccnc2)c1=O)NCc1ccc2c(c1)OCO2,-59.4*,-6.5,i,3.0%,-16.2%,-3.4
COc1cc2c(cc1OC)C(C)N(C(=O)C1COc3ccccc3O1)CC2 (stereo not drawn),0.0,-51.1*,i,-27.6%,-26.6%,3.5
SMILES,DRD3 antagonist,IL-1B inflam inh,ATXN viability,ATXN2 expr inh,Integrin act MD,D3 ag
Cc1ccc([N+](=O)[O-])c(OCCn2cnc3ccccc32)c1,-17.5,?,i,-30.4%,4.0%,-17.5
CCOc1ccc(C(=O)c2cn(CC(=O)Nc3ccc(OC)cc3)c3cc4c(cc3c2=O)OCCO4)cc1,/,/,i,14.9%,/,4.8
CCO[C@@H]1OC(C(=O)NCc2nc3ccccc3[nH]2)=C[C@H](c2ccc(C(F)(F)F)cc2)[C@H]1CCCO,13.4,-64.1*,i,?,-10.9%,7.3
O=[N+]([O-])c1ccc(/C=N/n2c(CO)nc3ccccc32)s1,-26.5,-3.5,i,?,-51.5%,-1.4
Cc1cc(C)c(NC(=O)OCCN2CCOCC2)c(C)c1,-59.9*,14.5,i,0.0%,-51.1%,-6.8
COc1cccc(CN2CCN(Cc3ccc(O)c(OC)c3)CC2CCO)c1 (stereo not drawn),-18.8,-9.4,i,-14.5%,7.6%,-13.8
O=[N+]([O-])c1ncccc1OCc1ccc(-c2ccccc2)cc1,-9.8,-55.6*,i,-3.6%,8.7%,2.8
CC(C)(C)c1ccccc1OCC(=O)Nc1ccccc1C(=O)NCc1cccnc1,67.4,-89.9*,i,-26.0%,52.7%,8.6
COc1ccc(NC(=O)CN2CCN(c3ccccc3F)CC2)cc1,-87.4*,11.5,i,1.5%,2.9%,-11.3
CC1(C(=O)Nc2ccc(Cl)cc2)Cc2c(-c3cccc(C(N)=O)c3)ccnc2O1 (stereo not drawn),?,0.0,?,-34.8%,/,-12.5
CC1CCCCC1NC(=O)C1CC(=O)N(Cc2ccccc2)C1 (stereo not drawn),0.2,33.6,i,4.7%,-24.6%,-8.2
COc1ccc(C(CNC(=O)c2oc3ccccc3c2C)N2CCCCC2)cc1 (stereo not drawn),/,/,?,-18.3%,/,-23.6
Cc1ccc(-c2nc3cc(NC(=O)c4cc5ccccc5o4)ccc3o2)cc1Cl,/,/,i,5.5%,/,7.2
CN1CCN(c2nc3c(c(=O)n(C)c(=O)n3C)n2Cc2ccccc2)CC1,7.0,-6.2,i,0.0%,24.4%,7.1
CC(C)(C)c1cc(NC(=O)Nc2ccccc2)no1,-17.6,-53.8*,i,68.1%,9.6%,-4.0
CCN(CC)CCOc1nnc(-c2ccc(C)cc2)c2ccccc12,-15.6,-56.9*,i,-22.7%,-23.5%,-11.9
CC(C)C[C@@H]1NC(=O)[C@H](Cc2ccccc2)N(C)C(=O)[C@H](C)NC(=O)c2ccccc2NC(=O)[C@H](Cc2ccc(O)cc2)N(C)C1=O,49.5,-4.8,i,?,13.3%,-1.6
COc1c2ccoc2c(OC(C)=O)c2oc(C)cc(=O)c12,-2.1,-50.7*,i,/,16.1%,4.5

# Assay outcomes as filed in PubChem.
